Assay outcomes from PubChem.
In the library only some 0.93% were active in any assay of this set; here they are far more common.
TAR Tat displ: HIV-1 TAR-Tat binding disruption. z-score (concentration not given with the values). HIV-1 TAR RNA, Tat peptide displacement FRET; active compounds read high. 100,000 compounds, 0.6% hits; active = z-score of 3 or more in at least 2 runs
CDC25B-CDK2 inh: human CDC25B-CDK2/CyclinA binding inhibition | P30305+P24941 | HTRF CDC25B-CDK2/CyclinA binding, anti-His/anti-Flag; active compounds read high | z-score (concentration not given with the values) | 94,000 compounds, 0.72% hits | AID 1259370; in the data active = z-score above about 3.2
An asterisk follows results filed as active; . = no result shown.

SMILES	TAR Tat displ	CDC25B-CDK2 inh
O=C(O)c1cc2ccccc2c(=O)[nH]1	1.9	.
CCn1cc(C(=O)N2CCc3ccccc32)c(=O)c2cc(S(=O)(=O)N3CC(C)CC(C)C3)ccc21 (configuration not stated)	1.9	-0.41
O=S(=O)(N=P(c1ccccc1)(c1ccccc1)c1ccccc1)c1ccccc1	.	-1.7
COc1ccc(S(=O)(=O)N2CCN(c3cc(N4CCCCC4)nc(C)n3)CC2)cc1C	0.48	-2.1
O=C1C=C(NCCc2ccccc2)CC(c2ccco2)C1 (configuration not stated)	24*	-0.39
CC(/C=N/O)=N\Nc1ccccc1	.	-1.8
CC(C)Cn1cc(NC(=O)N(Cc2ccccc2)C(C)C)c2ccccc2c1=O	6.6*	.
CCOC(=O)c1ccc(CSc2nc(C)nc3c2CCC3)cc1	0.6	0.87
Cc1nc(-c2ccc(C)c(S(=O)(=O)Nc3c(C)cccc3C)c2)cs1	3	.
COc1ccc(S(=O)(=O)NCCc2nnc3ccc(SCC(=O)N4CCCC4)nn23)cc1	1.4	.
Cc1ccc(C(=O)c2cnc3cc4c(cc3c2N2CCOCC2)OCO4)cc1C	8.8*	1.8
O=c1cc(CSc2n[nH]c(-c3ccccc3)n2)nc2sc(C3CC3)nn12	0.09	.
O=C(Cn1ncc2ccccc21)Nc1cc(F)ccc1F	0.68	0.52
CN(C)CCN(Cc1ccccc1)S(=O)(=O)c1ccc2c(c1)C(C)(C)C(=O)N2C	1.6	.
O=c1oc(-c2ccccc2)cc(Cl)c1Cl	1.2	14*
CCOC(=O)c1sc(N2CCN(CC)CC2)nc1N	0.68	0.14
O=S(=O)(c1ccc2[nH]c3c(c2c1)CCCC3)N1CCCCC1	-0.42	.
O=C1CS(=O)(=O)N(Cc2ccccc2)c2ccsc21	-0.61	1.2
CC(=O)N1c2ccc(S(=O)(=O)N3CCCC(C(=O)NC4CCCCC4C)C3)cc2CC1C (configuration not stated)	1	.
O=C(NCC1CCCO1)c1ccc(N2CCOc3ccc(Cl)cc32)s1 (configuration not stated)	0.5	.
Cc1cc(C)cc(NC(=O)NCc2c(-n3cccc3)sc3c2CCCC3)c1	0.31	-0.2
Cc1ccc(-c2ccc(=O)[nH]n2)cc1S(=O)(=O)NC(C)(C)C	2	-1.1
COC(=O)C1=C(C(=O)OC)SC(=C2C(=S)C(C)(C)Nc3cc(C)c(C)cc32)S1	2.2	-0.72
O=C(O)c1cc(-c2ccc(O)c(O)c2)nc2n[nH]c(-c3ccccc3)c12	19*	-0.65
Cc1cc(C)n2c(n1)nc1ccccc12	.	-2.1
SMILES	TAR Tat displ	CDC25B-CDK2 inh
CCc1cccc(Nc2nc(-c3ccccc3F)no2)c1	0.14	.
O=C(O)c1ccc2c(c1)[C@@H]1C=CC[C@@H]1[C@H](c1ccccc1Br)N2	0.61	-0.76
COc1ccc2cc(NC(=O)Nc3ccc(OC)c4cccnc34)n(C)c2c1	0.07	14*
CCN(CC)C(=O)Nc1ccc2snnc2c1	1.1	9.1*
O=C1NC(c2cccc(Cl)c2)C2COc3ccccc3C2N1 (configuration not stated)	.	-0.98
Cc1oc(C(C)(C)C)cc1C(=O)/C(C#N)=C/Nc1ccccc1	.	0.26
Cc1ccc(C(=O)c2cnc3cc4c(cc3c2N2CCC(C(N)=O)CC2)OCCO4)cc1C	5.5	-1.6
CCOc1cc(C2C3=C(CCCC3=O)N(C)C3=C2C(=O)CCC3)cc(Cl)c1O	0.39	-0.94
CCc1ccc(C2CC(=O)N3CN(c4ccccc4)CSC3=C2C#N)cc1 (configuration not stated)	-1.2	4.5*
Nc1cc2c(=O)c3cc(Cl)cc(Cl)c3[nH]c2c2c1C(=O)c1ccccc1C2=O	.	10*
CC(O)c1nc2ccc(-c3ccc4nc(C(C)O)[nH]c4c3)cc2[nH]1 (configuration not stated)	-0.52	6.8*
CC1CCN(C(=O)CCc2nc3sc4c(c3c(=O)[nH]2)CCCC4)CC1	0.18	.
c1ccc(-c2cc3n(c2)CCn2cccc2-3)cc1	-13	.
O=C(CSc1ccc2nnc(-c3ccc(F)cc3)n2n1)NC1CCCCC1	.	-1.9
CCC(C)NC(=O)CCc1nnc2ccc(NCc3ccco3)nn12 (configuration not stated)	2.8	.
Cc1ccc(C)n1-c1ccc(Br)cc1C(=O)O	19*	-0.62
CN1C(=O)CSc2ccc(NC(=O)NCc3cccnc3)cc21	0.5	4.8*
Cc1ccc2c(c1C)NC(=O)CC2c1ccc(F)c(F)c1 (configuration not stated)	0.91	0.2
O=C(/C=C/c1ccc(O)c(O)c1)O[C@H](Cc1ccc(O)c(O)c1)C(=O)O	17*	.
COc1cc(-c2oc3cc(O)cc(O)c3c(=O)c2O[C@@H]2O[C@H](CO)[C@@H](O)[C@H](O)[C@H]2O)ccc1O	0.39	.
O=c1cc2nc(-c3cccs3)nc(SCc3ccc(Br)cc3)n2[nH]1	27*	.
CCC(=O)N1c2ccc(C)cc2C(=C2SC(C(=O)OC)=C(C(=O)OC)S2)C(=S)C1(C)C	1	0.15
O=C(O)c1cccc(O)c1O	9.6*	.
CN(C1CCCCC1)S(=O)(=O)N1CCCC(C(=O)N2CCN(c3ccccc3)CC2)C1 (configuration not stated)	5.1	.
COC(=O)c1ccc(-n2nnc3c(sc4nc(C)ccc43)c2=O)cc1	0.19	1.7
SMILES	TAR Tat displ	CDC25B-CDK2 inh
Nc1ccc2nc(SCC(=O)c3ccc(-c4ccccc4)cc3)sc2c1	.	17*
Cc1ccc2c(ccc(/C=C3\Sc4ccccc4N3C)[n+]2C)c1	-9.2	0.39
COc1ccc2c(c1)Cc1sc(NC(=O)c3ccc(OC)c(Br)c3)nc1-2	0.6	19*
COc1ccccc1N1CSC2=C(C#N)C(c3ccc(SC)cc3)CC(=O)N2C1 (configuration not stated)	-1.4	4.6*
COc1cc(C2CC(=O)N3CN(c4ccc(C)cc4)CSC3=C2C#N)cc(Br)c1O (configuration not stated)	-0.6	1.7
COc1ccc(N2CSC3=C(C#N)C(c4c(F)cccc4Cl)CC(=O)N3C2)c(OC)c1 (configuration not stated)	1.9	0.86
COc1ccc(N2CSC3=C(C#N)C(c4ccc(OC)cc4OC)CC(=O)N3C2)cc1 (configuration not stated)	-1.2	3.4*
Cc1cc(C)c(-c2c(N3CCN(c4cccc(Cl)c4)CC3)c(=O)c2=O)cc1C	-0.28	.
COc1cccc(C(=O)NC(NC(=S)Nc2ccc(Cl)cc2Cl)C(Cl)(Cl)Cl)c1 (configuration not stated)	.	2
COc1ccc(C2CC(=O)N3CN(C(C)c4ccccc4)CSC3=C2C#N)cc1 (configuration not stated)	-1.9	5.3*
COc1ccc(-c2cc(C3CCN(c4nc(N)c5cc(OC)c(OC)cc5n4)CC3)[nH]n2)cc1OC	.	20*
COc1cccc(-c2nc3c(c(=O)[nH]2)Cc2cc(Cl)ccc2O3)c1O	4.9*	-0.74
Oc1ccc(Cc2ccc(O)c3ncccc23)c2cccnc12	1.9	-3.8
Cc1c(Sc2nnc(-c3cccs3)n2-c2ccc(F)cc2)c(=O)[nH]c2cc3c(cc12)OCO3	.	-18
CC1(C)CC(=O)C2=C(C1)Nc1ccccc1NC2c1ccccc1F (configuration not stated)	-14	-1
CCN(C(=O)Cn1c(-c2cncs2)nc2ccccc21)c1ccccc1	0.74	-1.1
COc1ccc(-c2nc(=S)c3c([nH]2)Oc2ccccc2C3)cc1O	1.3	10*
Cc1cccnc1NC(=O)C1CC(=O)OC12CCCCC2 (configuration not stated)	1.2	14*
CCc1cc(C=N)c([S-])s1.CCc1cc(C=N)c([S-])s1.[Zn+2]	.	19*
COc1cccc(C2CC(=O)N3CN(Cc4ccccc4)CSC3=C2C#N)c1OC (configuration not stated)	-0.36	5.5*
CCOC(=O)c1ccc(NC2=C(N3CCCCC3)C(=O)c3ccccc3C2=O)cc1	.	17*
COC(=O)c1ccc(Cl)cc1NS(=O)(=O)c1ccc(OC)c(OC)c1	.	-1.4
CCOC(=O)Cn1c2ccc(Cl)cc2c2nc3ccccc3nc21	0.94	19*
CCNC(=O)c1cn2c3c(ccc(Cl)c3c1=O)OC(C)C2 (configuration not stated)	5.3	.
Cc1ccc(CNS(=O)(=O)c2ccc3c(c2)CCCC(=O)N3)o1	2.5	.
CNC(=O)c1c(NC(=O)c2ccc3c(c2)CCCC3)sc2c1CCC2	0.17	.
CCOC(=O)CSc1ccc([N+](=O)[O-])cc1Cl	.	-1.6
COC(=O)c1ccc(C2/C(=C(/O)c3ccc(C)cc3)C(=O)C(=O)N2c2cccnc2)cc1 (configuration not stated)	0.97	12*
O=S(=O)(Nc1cccc(F)c1)c1ccc(-n2cccn2)cc1	1	.
